# Source: publication PMC8384837, “Expanding the binding specificity for RNA recognition by a PUF domain”
# Substitutions are numbered along the chain they refer to.
# Tests used:
# Assay in all cases: yeast three-hybrid, YBZ-1, SC-Leu-His + 0.5 mM 3-AT, 4 days
# Settings in all cases: tags: N-Gal4 AD-HA kept; label: inside an RPR1-promoter hybrid RNA with tandem MS2 sites; ssRNA
# PUM1 PUF domain R1-RGN = PUM1 PUF domain R1-RGN (Homo sapiens, UniProt Q14671 828-1176, S863R;R864G;Q867N)
# Summary of the method: (§1)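 Pumilio-1 PUF domain libraries, randomized at the three base-contacting residues of each repeat, were co-expressed with matching RNA elements from a centromeric plasmid in strain YBZ-1, which carries a LexA–MS2 coat fusion and a HIS3 reporter. Transformants grew for four days on SC-Leu (input) or on SC-Leu-His + 0.5 mM 3-AT (selection), and the repeat regions were PCR-amplified and Illumina-sequenced. The interaction score is the log change in variant frequency from input to selection. That logarithm is base 2, with a pseudocount of 1 where a variant was absent.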
# PUM1 PUF domain R3-LYR = PUM1 PUF domain R3-LYR (Homo sapiens, UniProt Q14671 828-1176, C935L;R936Y;Q939R)
# Summary of the method: as §1
# PUM1 PUF domain R3-VWD = PUM1 PUF domain R3-VWD (Homo sapiens, UniProt Q14671 828-1176, C935V;R936W;Q939D)
# Summary of the method: as §1
# PUM1 PUF domain R7-DYV = PUM1 PUF domain R7-DYV (Homo sapiens, UniProt Q14671 828-1176, S1079D;N1080Y;E1083V)
# Summary of the method: as §1
# PUM1 PUF domain R1-WKR = PUM1 PUF domain R1-WKR (Homo sapiens, UniProt Q14671 828-1176, S863W;R864K;Q867R)
# Summary of the method: as §1
# PUM1 PUF domain R1-KAV = PUM1 PUF domain R1-KAV (Homo sapiens, UniProt Q14671 828-1176, S863K;R864A;Q867V)
# Summary of the method: as §1
# PUM1 PUF domain R5-KMV = PUM1 PUF domain R5-KMV (Homo sapiens, UniProt Q14671 828-1176, C1007K;R1008M;Q1011V)
# Summary of the method: as §1
# PUM1 PUF domain R5-PRK = PUM1 PUF domain R5-PRK (Homo sapiens, UniProt Q14671 828-1176, C1007P;Q1011K)
# Summary of the method: as §1
# PUM1 PUF domain R8-KRV = PUM1 PUF domain R8-KRV (Homo sapiens, UniProt Q14671 828-1176, N1122K;Y1123R;Q1126V)
# Summary of the method: as §1
# PUM1 PUF domain R8-RYC = PUM1 PUF domain R8-RYC (Homo sapiens, UniProt Q14671 828-1176, N1122R;Q1126C)
# Summary of the method: as §1
# PUM1 PUF domain R8-LYI = PUM1 PUF domain R8-LYI (Homo sapiens, UniProt Q14671 828-1176, N1122L;Q1126I)
# Summary of the method: as §1
# PUM1 PUF domain R8-GFK = PUM1 PUF domain R8-GFK (Homo sapiens, UniProt Q14671 828-1176, N1122G;Y1123F;Q1126K)
# Summary of the method: as §1
# PUM1 PUF domain R2-AWH = PUM1 PUF domain R2-AWH (Homo sapiens, UniProt Q14671 828-1176, N899A;Y900W;Q903H)
# Summary of the method: as §1
# PUM1 PUF domain R2-LFA = PUM1 PUF domain R2-LFA (Homo sapiens, UniProt Q14671 828-1176, N899L;Y900F;Q903A)
# Summary of the method: as §1
# PUM1 PUF domain R5-RFI = PUM1 PUF domain R5-RFI (Homo sapiens, UniProt Q14671 828-1176, C1007R;R1008F;Q1011I)
# Summary of the method: as §1
# PUM1 PUF domain R6-VYH = target: T1, PUM1 PUF domain R6-VYH (Homo sapiens, UniProt Q14671 828-1176, N1043V;Q1047H)
# T1 sequence: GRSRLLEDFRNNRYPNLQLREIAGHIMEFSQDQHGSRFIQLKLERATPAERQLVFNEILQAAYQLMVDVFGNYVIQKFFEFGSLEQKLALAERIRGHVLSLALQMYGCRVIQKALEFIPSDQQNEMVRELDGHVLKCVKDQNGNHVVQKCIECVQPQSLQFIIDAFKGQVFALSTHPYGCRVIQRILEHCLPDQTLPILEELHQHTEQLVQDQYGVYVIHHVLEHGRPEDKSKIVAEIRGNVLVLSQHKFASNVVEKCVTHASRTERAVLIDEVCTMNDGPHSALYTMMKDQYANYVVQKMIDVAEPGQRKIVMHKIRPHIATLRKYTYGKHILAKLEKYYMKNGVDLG
# Summary of the method: as §1
# PUM1 PUF domain R4-VMC = PUM1 PUF domain R4-VMC (Homo sapiens, UniProt Q14671 828-1176, N971V;H972M;Q975C)
# Summary of the method: as §1
# PUM1 PUF domain R4-VNV = PUM1 PUF domain R4-VNV (Homo sapiens, UniProt Q14671 828-1176, N971V;H972N;Q975V)
# Summary of the method: as §1
# PUM1 PUF domain R8-RFK = PUM1 PUF domain R8-RFK (Homo sapiens, UniProt Q14671 828-1176, N1122R;Y1123F;Q1126K)
# Summary of the method: as §1
# PUM1 PUF domain R6-HFV = target: T2, PUM1 PUF domain R6-HFV (Homo sapiens, UniProt Q14671 828-1176, N1043H;Y1044F;Q1047V)
# T2 sequence: T1 sequence with V216H, Y217F, H220V
# Summary of the method: as §1
# Chain of PUM1 PUF domain R5-PRK (Q14671 828-1176 C1007P/Q1011K): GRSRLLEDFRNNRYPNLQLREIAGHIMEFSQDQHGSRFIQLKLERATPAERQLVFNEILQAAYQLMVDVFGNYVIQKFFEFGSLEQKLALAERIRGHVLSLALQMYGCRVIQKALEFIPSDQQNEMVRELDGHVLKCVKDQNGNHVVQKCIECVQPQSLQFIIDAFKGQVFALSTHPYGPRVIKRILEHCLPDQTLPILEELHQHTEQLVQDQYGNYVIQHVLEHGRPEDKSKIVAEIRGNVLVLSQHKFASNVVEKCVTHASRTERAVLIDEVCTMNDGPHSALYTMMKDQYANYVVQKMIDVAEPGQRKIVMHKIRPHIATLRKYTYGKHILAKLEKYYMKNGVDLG
sequence,measurement,setting,value
GGCUAGAACUAGUGGAUCCCCCGGCGCCCGGCGGCUCGAGCCCGGGUAAGUGUAAAUGGUCUGCAUGCCGCCGGGCGCCAUGCCUGCAGGUCGACUCUAGAAAACAUG,binding signal,PUM1 PUF domain R1-RGN,0.76 log2 enrichment (interaction score)
GGCUAGAACUAGUGGAUCCCCCGGCGCCCGGCGGCUCGAGCCCGGGUAAGUGUAAGUAGUCUGCAUGCCGCCGGGCGCCAUGCCUGCAGGUCGACUCUAGAAAACAUG,binding signal,PUM1 PUF domain R3-LYR,5.31 log2 enrichment (interaction score)
same,binding signal,PUM1 PUF domain R3-VWD,1.13 log2 enrichment (interaction score)
GGCUAGAACUAGUGGAUCCCCCGGCGCCCGGCGGCUCGAGCCCGGGUAAGUUUAAAUAGUCUGCAUGCCGCCGGGCGCCAUGCCUGCAGGUCGACUCUAGAAAACAUG,binding signal,PUM1 PUF domain R7-DYV,6 log2 enrichment (interaction score)
GGCUAGAACUAGUGGAUCCCCCGGCGCCCGGCGGCUCGAGCCCGGGUAAGUGUAAAUUGUCUGCAUGCCGCCGGGCGCCAUGCCUGCAGGUCGACUCUAGAAAACAUG,binding signal,PUM1 PUF domain R1-WKR,3.54 log2 enrichment (interaction score)
same,binding signal,PUM1 PUF domain R1-RGN,2.37 log2 enrichment (interaction score)
same,binding signal,PUM1 PUF domain R1-KAV,2.36 log2 enrichment (interaction score)
GGCUAGAACUAGUGGAUCCCCCGGCGCCCGGCGGCUCGAGCCCGGGUAAGUGUCAAUAGUCUGCAUGCCGCCGGGCGCCAUGCCUGCAGGUCGACUCUAGAAAACAUG,binding signal,PUM1 PUF domain R5-KMV,3.71 log2 enrichment (interaction score)
same,binding signal,PUM1 PUF domain R5-PRK,2.13 log2 enrichment (interaction score)
GGCUAGAACUAGUGGAUCCCCCGGCGCCCGGCGGCUCGAGCCCGGGUAAGUGUAAAUCGUCUGCAUGCCGCCGGGCGCCAUGCCUGCAGGUCGACUCUAGAAAACAUG,binding signal,PUM1 PUF domain R1-WKR,1.59 log2 enrichment (interaction score)
same,binding signal,PUM1 PUF domain R1-RGN,1.85 log2 enrichment (interaction score)
GGCUAGAACUAGUGGAUCCCCCGGCGCCCGGCGGCUCGAGCCCGGGUAAGCGUAAAUAGUCUGCAUGCCGCCGGGCGCCAUGCCUGCAGGUCGACUCUAGAAAACAUG,binding signal,PUM1 PUF domain R8-KRV,3.19 log2 enrichment (interaction score)
same,binding signal,PUM1 PUF domain R8-RYC,5.8 log2 enrichment (interaction score)
same,binding signal,PUM1 PUF domain R8-LYI,2.78 log2 enrichment (interaction score)
same,binding signal,PUM1 PUF domain R8-GFK,3.45 log2 enrichment (interaction score)
GGCUAGAACUAGUGGAUCCCCCGGCGCCCGGCGGCUCGAGCCCGGGUAAGUGUAAAAAGUCUGCAUGCCGCCGGGCGCCAUGCCUGCAGGUCGACUCUAGAAAACAUG,binding signal,PUM1 PUF domain R2-AWH,2.3 log2 enrichment (interaction score)
same,binding signal,PUM1 PUF domain R2-LFA,3.68 log2 enrichment (interaction score)
GGCUAGAACUAGUGGAUCCCCCGGCGCCCGGCGGCUCGAGCCCGGGUAAGUGUGAAUAGUCUGCAUGCCGCCGGGCGCCAUGCCUGCAGGUCGACUCUAGAAAACAUG,binding signal,PUM1 PUF domain R5-PRK,3.87 log2 enrichment (interaction score)
same,binding signal,PUM1 PUF domain R5-RFI,3.33 log2 enrichment (interaction score)
GGCUAGAACUAGUGGAUCCCCCGGCGCCCGGCGGCUCGAGCCCGGGUAAGUGUAAUUAGUCUGCAUGCCGCCGGGCGCCAUGCCUGCAGGUCGACUCUAGAAAACAUG,binding signal,PUM1 PUF domain R3-LYR,4.25 log2 enrichment (interaction score)
GGCUAGAACUAGUGGAUCCCCCGGCGCCCGGCGGCUCGAGCCCGGGUAAGUGAAAAUAGUCUGCAUGCCGCCGGGCGCCAUGCCUGCAGGUCGACUCUAGAAAACAUG,binding signal,PUM1 PUF domain R6-VYH,5.62 log2 enrichment (interaction score)
GGCUAGAACUAGUGGAUCCCCCGGCGCCCGGCGGCUCGAGCCCGGGUAAGUGUACAUAGUCUGCAUGCCGCCGGGCGCCAUGCCUGCAGGUCGACUCUAGAAAACAUG,binding signal,PUM1 PUF domain R4-VMC,2.94 log2 enrichment (interaction score)
same,binding signal,PUM1 PUF domain R4-VNV,2.33 log2 enrichment (interaction score)
GGCUAGAACUAGUGGAUCCCCCGGCGCCCGGCGGCUCGAGCCCGGGUAAGUGUUAAUAGUCUGCAUGCCGCCGGGCGCCAUGCCUGCAGGUCGACUCUAGAAAACAUG,binding signal,PUM1 PUF domain R5-PRK,4.06 log2 enrichment (interaction score)
GGCUAGAACUAGUGGAUCCCCCGGCGCCCGGCGGCUCGAGCCCGGGUAAGUGUAAAUAGUCUGCAUGCCGCCGGGCGCCAUGCCUGCAGGUCGACUCUAGAAAACAUG,binding signal,PUM1 PUF domain R3-LYR,4.29 log2 enrichment (interaction score)
same,binding signal,PUM1 PUF domain R8-KRV,2.09 log2 enrichment (interaction score)
same,binding signal,PUM1 PUF domain R8-RFK,6.27 log2 enrichment (interaction score)
same,binding signal,PUM1 PUF domain R8-RYC,5.15 log2 enrichment (interaction score)
same,binding signal,PUM1 PUF domain R8-LYI,1.1 log2 enrichment (interaction score)
same,binding signal,PUM1 PUF domain R5-PRK,2.27 log2 enrichment (interaction score)
same,binding signal,PUM1 PUF domain R3-VWD,5.84 log2 enrichment (interaction score)
same,binding signal,PUM1 PUF domain R6-HFV,2.51 log2 enrichment (interaction score)
same,binding signal,PUM1 PUF domain R5-RFI,3.37 log2 enrichment (interaction score)
same,binding signal,PUM1 PUF domain R4-VMC,2.72 log2 enrichment (interaction score)
